From PubChem
A selection: hits, their analogues and other compounds. The true share with any hit is near 2.4%.
Rango release inh: prevents RanGTP from dissociating the Rango-importin beta complex; Potency, µM (highest dose often 46.1 µM), for the others: top-dose activity change, negative = inhibition; Biochemical FRET Rango-importin beta, RanGTP-induced dissociation; hit rate 0.071% among 340,000; further: % of control where 0% means no effect; nearly all actives have a fitted effect of over 45% in size
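FRET read at 45 min, room temperature: inhibitors block the CFP/YFP signal rise when RanGTP (0.6 uM Ran, 2 mM GTP, 0.2 uM RCC1) frees Rango (0.1 uM) from importin beta (0.25 uM). Pre-read after 5 min compound exposure flags interference.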
TSG101-PTAP inh: blocks PTAP/TSG101 interaction to inhibit HIV-1 budding; Q99816; 340,000 tested, under 10 active; Potency, µM (doses to about 115 µM), for the others: at the highest dose activity change, negative = inhibition, most hits filed as inhibitors; Fluorescence polarization, FITC-PTAP peptide / Tsg101 binding; AID 493005; active means well fitted inhibition curve with a large enough effect in the main read-out, with a control signal flat, not every such curve was filed as active; inconclusive means small, poorly fitted or top-dose-only effect, or effect the other way, or a change in a side signal; inactive means no such curve, though single readings can be large or run the other way; further: % of control where 0% means no effect
Target sequence (Q99816 whole entry, looked up): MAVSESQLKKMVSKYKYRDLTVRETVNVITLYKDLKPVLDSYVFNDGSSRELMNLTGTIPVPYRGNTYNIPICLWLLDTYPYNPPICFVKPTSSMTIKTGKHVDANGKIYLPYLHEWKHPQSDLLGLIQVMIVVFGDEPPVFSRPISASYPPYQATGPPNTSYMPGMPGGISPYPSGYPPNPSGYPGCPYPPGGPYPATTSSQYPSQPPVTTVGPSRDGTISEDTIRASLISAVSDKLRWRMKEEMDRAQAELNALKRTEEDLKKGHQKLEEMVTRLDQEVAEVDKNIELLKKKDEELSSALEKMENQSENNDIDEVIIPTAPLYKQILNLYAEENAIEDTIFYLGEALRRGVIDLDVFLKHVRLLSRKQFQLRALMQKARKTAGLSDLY
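Fluorescence anisotropy tracks displacement of a FITC-tagged PTAP peptide (50 nM) from the Tsg101 binding domain (10 uM), following a 20 min room-temperature incubation at pH 7.5.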
Rango-impB inh: Rango-importin beta binding inhibition; Potency, µM (doses to about 92.2 µM), without a hit: at the highest dose inhibition of complex formation; hit rate 0.031% among 340,000; Q14974; AID 540263; Rango CFP/YFP FRET sensor + importin beta, 45 min;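 further: 0% = DMSO wells and 100% = buffer wells lacking importin beta; nearly all actives have a fitted effect of over 15% in size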
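FRET biosensor Rango (snurportin 1 IBB between N-terminal EYFP and C-terminal Cerulean), 50 nM in PBS/1 mM DTT/0.02% Tween-20/0.1% BSA, preincubated 5 min RT with compound; 0.125 microM importin beta added, 45 min RT, CFP/YFP FRET ratio read.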
ClpP mod: qHTS Assay for Activators of ClpP; Potency, µM (series often up to 57.5 µM), without a hit: at the highest dose activity change, negative = active; purified B. subtilis ClpP, FRET peptide cleavage, 20 min; hit rate 1.9% among 340,000; active means well fitted falling curve with a large enough effect; inconclusive means small, poorly fitted or top-dose-only effect; inactive means no such curve, though single readings can be large or run the other way; further: the source files actives as falling curves though it sought activators and does not explain the sign; nearly all actives have a fitted effect of over 65% in size
Target sequence (P80244 whole entry, looked up): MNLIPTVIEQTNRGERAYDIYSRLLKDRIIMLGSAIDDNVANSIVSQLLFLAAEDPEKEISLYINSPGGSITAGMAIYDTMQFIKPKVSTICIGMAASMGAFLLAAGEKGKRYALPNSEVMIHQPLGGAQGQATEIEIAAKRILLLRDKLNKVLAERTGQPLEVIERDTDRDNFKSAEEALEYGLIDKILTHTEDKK
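Purified B. subtilis ClpP, 10 microg/mL final in Tris/HCl pH8 with KCl, BSA, glycerol and Tween-20, cleaved an Abz/nitrotyrosine-quenched decapeptide. Fluorescence (ex 320, em 430) was read at 0 and 20 min at room temperature. Delta was normalized to 5.8 microM ADEP and DMSO/no-enzyme controls.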
12-LOX inh: inhibitors of human 12S-lipoxygenase ALOX12; P18054; purified 12hLO, xylenol orange hydroperoxide absorbance; Potency, µM (series often up to 108 µM), without a hit: at the top dose activity change, negative = inhibition, most hits filed as inhibitors; hit rate 1.1% among 580,000; AID 1671190; active means well fitted curve in the direction sought with a large enough effect; inconclusive means small, poorly fitted or top-dose-only effect, or another doubt; inactive means no such curve, though single readings can be large; an effect the other way counts as inactive or inconclusive; further: on the % scale 0 is the no-effect control and ±100 the full control effect
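Hydroperoxide product was detected by ferrous iron/xylenol orange as the 573 to 405 nm absorbance ratio. Arachidonic acid at 40 uM (final) was turned over for 30 min at room temperature by 150 nM human 12hLO, pH 7.0 Hepes buffer, after 15 min compound preincubation.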
TDP1 block: inhibitors of human tyrosyl-DNA phosphodiesterase TDP1 | Potency, µM (doses to about 130 µM), for inactives: at the top dose activity change, negative = inhibition, usual class: inhibitors | hit rate 0.28% among 350,000 | recombinant TDP1, AlphaScreen DNA substrate cleavage; active means well fitted curve in the direction sought with a large enough effect; inconclusive means small, poorly fitted or top-dose-only effect, or another doubt; inactive means no such curve, though single readings can be large; an effect the other way counts as inactive or inconclusive; further: on the % scale 0 is the no-effect control and ±100 the full control effect; nearly all actives have a fitted effect of over 40% in size
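Signal: AlphaScreen proximity between streptavidin donor and anti-FITC acceptor beads on intact substrate. Reaction: Tdp1 1 nM, substrate 15 nM final, 5 min RT after 15 min compound preincubation.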
Numbers without * were called inactive; ? = inconclusive; . = no result given; ! = a repeat was not active; [ ] = remark or other dose. Unless noted, the call rests on the fitted dose curve. Potency means the concentration at half of the fitted maximal effect.

SMILES	Rango release inh	TSG101-PTAP inh	Rango-impB inh	ClpP mod	12-LOX inh	TDP1 block
COc1cc(-n2c(-c3ccccc3)n[nH]c2=S)c(OC)cc1Cl	?	-4%	0%	0%	28µM*	-1%
Cc1sc2ccc3sccc3c2[n+]1C	-1%	-1%	-2%	.	11µM*	7%
S=C([S-])NCCNC(=S)[S-].[Zn+2]	.	.	.	.	.	14µM*
O=C(NCCCN1CCOCC1)c1cc(-c2ccc(F)cc2)nc2ccccc12	0%	-7%	-2%	5%	5%	1%
CCOC(=O)c1ccc(S(=O)(=O)N2CCN(c3nc(-c4cccs4)nc4ccccc34)CC2)cc1	.	.	.	10µM*	.	-1%
CCOc1ccccc1C(=O)NCCN1CCC(n2c(=O)[nH]c3ccccc32)CC1	.	.	.	2.8µM*	-23%	.
COc1cc2c(cc1NC(=O)COC(=O)C1CC(=O)N(Cc3ccco3)C1)oc1ccccc12 (stereo unspecified)	4%	-6%	1%	25µM*	-17%	-1%
O=C(COc1ccc(F)cc1)N1CCC(c2n[nH]c(=O)n2-c2ccccc2)CC1	.	.	.	.	6%	.
c1ccc2nc(-c3nc4ccccc4[nH]3)ccc2c1	2%	0%	0%	32µM*	0%	6%
O=C(CSc1oc(-c2ccco2)nc1S(=O)(=O)c1ccccc1)NCC1CCCO1 (stereo unspecified)	-4%	-2%	-2%	-1%	?	-1%
Cc1ccc(CN2CCN(C(=O)C3Cn4cccc4C(=O)N3CC(C)C)CC2)cc1 (stereo unspecified)	.	.	.	.	4%	.
CCc1cccc2c(C(=O)COC(=O)c3ccccc3)c[nH]c12	-2%	-1%	0%	-22%	20%	-1%
COc1ccc(C(=O)NNC(=O)c2cccc(S(=O)(=O)N3CCOCC3)c2)cc1	14%	-7%	1%	.	5%	2%
O=C(O)CCc1nn2c3ccccc3n(CCO)c2nc1=O	-16%	0%	-4%	.	-20%	2%
COc1cc2c(N3CCOCC3)cc(O)c(CC(=O)Nc3ccccc3)c2cc1OC	13%	-3%	1%	28µM*	?	5%
CCN(CC)CCN1C(=O)c2ccccc2NC1c1ccc(F)cc1 (stereo unspecified)	3%	-8%	-1%	32µM*	?	0%
CN(C)Cc1nnc(C2CC(NC(=O)c3cn(-c4ccccc4)nn3)C2)n1C (stereo unspecified)	.	.	.	.	79%	.
CC(=O)N1CCC2(CC1)C/C(=N\NC(=S)Nc1ccc(C)cc1)c1cc(O)ccc1O2	-11%	-4%	-2%	-30%	45µM*	10%
CCCC(=O)N1CCN(c2ccc(NC(=O)C3(c4ccccc4)CCCC3)cc2)CC1	.	.	.	.	2%	.
Cc1ccc2c(c1)N(C)/C(=C/c1cccc[n+]1C)S2	?	-3%	?	.	?	.
NS(=O)(=O)c1ccc(-c2ccc(/C=N/NC(=O)c3ccccc3O)o2)cc1	5%	2%	?	-7%	8%	3%
CCOC(=O)C1(CCOc2ccccc2)CCN(Cc2cccc(OC)c2O)CC1	2%	5%	-5%	.	7.1µM*	.
Cc1ccc(NS(=O)(=O)c2ccc(N3CCN(c4ccc(O)cc4)CC3)c([N+](=O)[O-])c2)c(C)c1	-5%	-8%	1%	-4%	?	9%
O=C(NCc1ccco1)c1cc2nc(-c3cccs3)cc(C(F)(F)F)n2n1	?	.	?	35µM*	?	0%
O=C1C=C(C2CCCCC2)C(=O)c2ccccc21	4%	0%	3%	.	45µM*	.
SMILES	Rango release inh	TSG101-PTAP inh	Rango-impB inh	ClpP mod	12-LOX inh	TDP1 block
C=CCOC(=O)C1=C[C@H](c2cn(C(C)=O)c3ccccc23)C[C@H](OCc2ccc(CO)cc2)O1	-19%	0%	-3%	1%	40µM*	1%
NC(=O)c1ccc2[nH]ccc2c1	.	.	.	.	-27%[57.4 µM]	.
CC(C)c1nnc(NC(=O)c2ccc(N3C(=O)CCC3=O)cc2)s1	3%	-5%	0%	-1%	?	0%
COc1ccccc1C(=O)NCCNc1nc2cc(C)cc(C)c2cc1C#N	12µM*	-2%	?	5%	-9%	.
COc1ccc(C(=O)OCC(=O)Nc2cc(OC)ccc2OC)c(C)c1	.	.	.	.	-2%	.
C/C(=C\C(=S)Nc1ccccc1)Nc1ccc2ccccc2c1	-20%	0%	2%	35µM*	?	-3%
CCOc1ccccc1NC(=O)c1ccc2c(c1)NC(=O)CS2	.	.	.	.	1%	.
Cc1ccc(-c2nn(CC(=O)Nc3ccc(F)cc3)c(=O)c3ccccc23)cc1	.	.	.	.	6%	.
CC(C[N+](C)(C)C)OC(=O)c1ccc2c(c1)OCO2 (stereo unspecified)	.	.	.	.	25µM*	.
Cc1nc(NCc2ccc3c(c2)OCO3)c2oc3ccccc3c2n1	-3%	-7%	-4%	-5%	22µM*	-7%[56.1 µM]
CC(OC(=O)c1ccc(S(=O)(=O)Nc2ccccc2F)cc1)C(=O)N1CCCc2ccccc21 (stereo unspecified)	.	.	.	.	9%	.
CCCc1ccc(C(C)NC(=S)NCc2ccc(F)cc2)cc1 (stereo unspecified)	-8%	-2%	-2%	-1%	32µM*	2%
C[N+](C)(C)C/C=C1/COCO1	-11%	-3%	-3%	-3%	11µM*!	4%
O=C(NCCN1CCC(n2c(=O)[nH]c3ccccc32)CC1)c1ccc(Cl)c(Cl)c1	.	.	.	-1%	32µM*	.
CCCCS(=O)(=O)N1CCC2(CC1)CN(C(C)=O)CC2COC (stereo unspecified)	.	.	.	.	44%	.
CN(C)c1ccc(-c2cc(C3C4C=CCCC4(C)C(=O)N3Cc3ccccc3)ccc2F)cc1 (stereo unspecified)	.	.	.	.	.	22%
CC1(c2ccccc2)N(Cc2ccc(O)cc2)C(=O)OC12CCN(Cc1c[nH]c3ccccc13)CC2 (stereo unspecified)	.	.	.	.	45µM*	.
O=C(/C=C/c1ccco1)c1cccc([N+](=O)[O-])c1	0%	-2%	0%	-6%	25µM*	.
CCC(CC)NC(=O)c1ccc(C(C)(C)C)cc1	.	.	.	.	-8%	.
O=[N+]([O-])c1ccc(N2CCN(Cc3cccc([N+](=O)[O-])c3)CC2)cc1	10%	1%	2%	.	-5%	.
CCCCc1[nH]c(=O)c(C#N)c2c1CCCC2	0%	-1%	1%	25µM*	-7%	3%
